Only some compounds are listed: those with a hit (about 4.5% of all), similar ones and a draw of the others.
Rtt109 Vps75 = C. albicans Rtt109 histone acetyltransferase inhibition. 330,000 tested, 0.16% active. inhibition, % at 34.9 µM. purified Rtt109/Vps75, ThioGlo CoA-SH fluorescence, 4 h. Q5AAJ8;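 active = inhibition of at least 50% in every replicate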
Target sequence (Q5AAJ8 whole entry, looked up): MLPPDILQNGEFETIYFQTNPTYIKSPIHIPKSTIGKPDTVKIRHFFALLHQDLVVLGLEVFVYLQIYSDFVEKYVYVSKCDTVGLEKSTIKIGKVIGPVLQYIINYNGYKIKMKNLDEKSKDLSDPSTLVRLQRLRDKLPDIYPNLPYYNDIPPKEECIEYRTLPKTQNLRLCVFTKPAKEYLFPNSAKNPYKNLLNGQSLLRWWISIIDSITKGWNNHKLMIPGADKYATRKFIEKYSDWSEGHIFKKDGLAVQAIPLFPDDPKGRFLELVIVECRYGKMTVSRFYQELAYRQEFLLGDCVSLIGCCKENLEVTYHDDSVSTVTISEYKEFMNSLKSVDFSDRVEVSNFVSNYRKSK
Efflux pump inh = blocks antifungal efflux pumps in multiplex yeast assay. S. cerevisiae Candida pump triplex, Nile Red efflux. inhibition, % at 10 µM. 330,000 tested, 0.44% active;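 active = plate passing quality check with inhibition over a set limit, or well fluorescence over plate mean plus 4 SD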;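 also: Nile Red retained in pooled yeast measured as flow cytometry median fluorescence; 0% = buffer negative control and 100% = Enniatin B positive control; higher means more Nile Red kept so more efflux inhibition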
HDAC3 inhib = blocks human histone deacetylase 3. recombinant HDAC3, fluorogenic peptide/trypsin coupled, fluorescence. 320,000 tested, 0.15% active. inhibition, % at 8.3 µM. O15379; in the data active = inhibition above about 26%, passing the limit was not always enough
ALR inh = inhibitors of human sulfhydryl oxidase ALR. 290,000 tested, 3.8% active. purified ALR, DTT oxidation, H2O2 HRP-luminol luminescence. AID 485317. P55789. inhibition, % (concentration not given with the values);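 active = mean replicate inhibition above about 79%, with every replicate also reaching it, limit read from the data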
Rce1 inhib = blocks yeast Ras-converting enzyme | yeast membranes, quenched prenylated peptide cleavage fluorescence | Q03530 | calls only | 290,000 tested, 0.27% active;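 active = fall in fluorescence gain of 50% or more versus controls, with final raw signal at or below 3038400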;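 also: plate controls were neutral control wells for no effect and wells lacking membranes for full effect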
GRK2 inh = blocks RNA aptamer binding to human GRK2; bead flow cytometry, FAM-aptamer displacement from GRK2; 330,000 tested, 0.59% active; AID 488847; P25098; inhibition of aptamer binding, % at 10 µM;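 active = inhibition of aptamer binding above 40%, roughly 3 SD of noise, on plates passing a quality check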;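 also: median bead fluorescence of bound FAM aptamer so fluorescent compounds give negative values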
* hit, by the source's call; i = inactive; ? = inconclusive; . = no result given; + = active, no number.

SMILES | Rtt109 Vps75 | Efflux pump inh | HDAC3 inhib | ALR inh | Rce1 inhib | GRK2 inh
CC(=O)Nc1ccc(S(=O)(=O)NNC(=S)NCC2CCCO2)cc1 (stereo not drawn) | -14 | 0 | 3 | 90* | i | 0
Cc1ccc2nc3c(c(N)c2c1)CCN3C | -5 | 0 | -4 | . | + | 0
Cn1c(=O)c2c([nH]c(=S)n2CCCc2ccccc2)n(C)c1=O | -4 | 0 | 41* | 34 | i | 2
COC(=O)c1ccc(CSc2nc3ccc(C)cc3[nH]2)o1 | 10 | 0 | 0 | 95* | i | 1
CCCn1nc(NS(=O)(=O)c2cccc3nonc23)c2cc3cc(C)ccc3nc21 | 29 | 0 | 2 | 37 | i | 1
CC1CN(C(=O)COc2coc(CN3CCc4ccccc4C3)cc2=O)CC(C)O1 (stereo not drawn) | -6 | 0 | 3 | -4 | i | 0
CC(=O)N1CCN=C1SCc1cccc(Cl)c1 | 22 | 0 | 5 | 100* | i | 2
CCOc1cc(S(=O)(=O)N2CC=C(c3ccc(F)cc3)CC2)c(OCC)cc1-n1cnnn1 | -7 | 0 | -4 | 42 | i | 1
CC(C)Oc1ccc(C(=O)NC(Cc2c[nH]c3ccccc23)C(=O)NN)cc1 (stereo not drawn) | -6 | 0 | 1 | -4 | i | 1
COc1ccccc1-n1c(SCC(=O)Nc2ccc(C)cc2)nc(O)cc1=O | 6 | 0 | -2 | 98* | i | 0
Clc1ccc(Cn2ncc3c(NCc4ccccc4)ncnc32)c(Cl)c1 | . | 5.5* | 13 | -3 | i | 2
Cc1ccnc(NC(=O)CCN2C(=O)c3ccccc3S2(=O)=O)n1 | -9 | . | . | . | i | .
Nc1nnc(-c2ccncc2)s1 | 0 | 0 | -23 | -8 | + | 2
Cc1cccc(Nc2nc(-c3cccs3)cs2)n1 | -4 | 0 | 13 | 94* | i | 0
Cn1cnc2c(cnn2C)c1=N | 2 | . | . | . | . | .
COc1ccccc1NC(=O)CSC1CC(=O)N(c2ccc3c(c2)OCO3)C1=O (stereo not drawn) | ? | 0 | 2 | 100* | i | 0
N=C(N)c1ccc(/C=C/c2ccc(C(=N)N)cc2O)cc1 | 3 | 0 | 50* | 13 | + | 0
O=C(CCc1ccccc1)NNC(=O)c1ccccc1Cl | 2 | 0 | -3 | -5 | i | .
Nc1ccc(NC(=O)CCN2CCOCC2)cc1 | -4 | 0 | 2 | 93* | i | 1
O=C(Nc1ccc(N2CCOCC2)cc1)Nc1ccc2nsnc2c1 | 9 | 0 | -3 | 86* | i | 4
CCOc1ccccc1N1CC(C(=O)NCCOc2ccccc2OC)CC1=O (stereo not drawn) | -8 | 0 | -3 | 0 | i | 1
O=C(NCCc1ccccc1)C1c2ccccc2C(=O)N1Cc1cccs1 (stereo not drawn) | -5 | 0 | 1 | . | i | 3
CC1Cc2ccccc2N1CC(=O)N(C)c1c(N)n(Cc2ccccc2)c(=O)[nH]c1=O (stereo not drawn) | 7 | 0 | 3 | 34 | . | 0
O=C(COC(=O)Cc1c(F)cccc1Cl)NCc1ccc2c(c1)OCO2 | 1 | 0 | 7 | 1 | . | 0
Cc1cccc(CSC2=NCCN2C(=O)C2CC2)c1 | 5 | 0 | 0 | 8 | i | 0
SMILES | Rtt109 Vps75 | Efflux pump inh | HDAC3 inhib | ALR inh | Rce1 inhib | GRK2 inh
Nc1ccccc1Sc1c[nH]c2ccccc12 | -19 | 1 | 9 | 99* | i | 1
COc1ccccc1S(=O)(=O)NCc1ccc(C(=O)NC2CCC(O)CC2)cc1 (stereo not drawn) | 5 | 0 | . | . | . | 3
CC1=CC(C2CC(=O)N(c3ccc(C)cc3)C2=O)CC2C(=O)N(c3ccc(C)cc3)C(=O)C12 (stereo not drawn) | -6 | 0 | 3 | . | i | 0
CCN(CC)c1ccc(NC(=O)c2ccccc2OCC(=O)OC)cc1 | -12 | 0 | 15 | . | i | 0
O=C(Nc1cccc(Cl)c1)c1ccncc1 | -18 | 0 | 5 | -3 | i | 1
O=C(Cn1c(C(F)(F)F)nc2ccccc21)N/N=C/c1ccco1 | -3 | 0 | 9 | -5 | i | 1
COC(=O)c1ccsc1NC(=O)CN1CCN(Cc2ccc3c(c2)OCO3)CC1 | 2 | 0 | 6 | 0 | i | 0

Compound activity (PubChem)
